The full ranking holds about 4,100 sequences; the median of “RBNS R-value (6-mer enrichment in protein-bound RNA vs input library)” is about 0.96, and the highest 2% start at about 2.4. For the sample, the highest values were picked, then their nearest neighbours and some sequences at random.
Test system: PyIESI-1 RRM domain (Plasmodium yoelii PY17X_0911200 aa 795-956, GST fusion)
Assay: RBNS R-value (6-mer enrichment in protein-bound RNA vs input library) (ratio); higher = stronger binding preference; the methods of the paper give 50 / 100 / 500 nM protein instead
Procedure: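 RNA Bind-n-Seq: recombinant GST-tagged IESI-1 RRM domain was incubated at room temperature with a random 40-nt in vitro transcribed RNA library at 250, 500 or 1000 nM protein. Bound RNA was pulled down on glutathione beads and sequenced. R-value is the enrichment of each 6-mer in the bound RNA relative to the input library. Each 6-mer sits inside the random 40-mer context, not as an isolated oligo. Values are replicate 1 only.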

Sequence | RBNS R-value (protein concentration: 250 nM) | RBNS R-value (protein concentration: 500 nM) | RBNS R-value (protein concentration: 1000 nM)
UAUGCA | 0.689 | 0.714 | 0.705
GAUUGA | 3.24 | 3.03 | 3.05
GAUGAA | 4.07 | 3.66 | 3.68
AAUGCU | 0.903 | 0.932 | 0.944
CGUGAU | 3.46 | 3.26 | 3.39
ACACUC | 1.07 | 1.05 | 1.07
CGAUGC | 2.07 | 2.1 | 2.31
AUAUGA | 1.78 | 1.74 | 1.84
CUGCCA | 1.03 | 1.05 | 1.07
UGAUUA | 6.31 | 5.88 | 6.3
CUUGAC | 1.61 | 1.59 | 1.61
UCUGGC | 1.18 | 1.18 | 1.17
CUGAUA | 3.66 | 3.59 | 3.88
UUACGC | 0.784 | 0.803 | 0.805
CCUGAA | 1.23 | 1.24 | 1.23
GUUGAC | 1.02 | 1.02 | 1.01
GGAGUU | 0.958 | 0.98 | 0.948
CCAUUU | 0.871 | 0.913 | 0.936
AACCAG | 0.915 | 0.9 | 0.923
UGAUCU | 2.74 | 2.75 | 2.93
AUGAAG | 1.53 | 1.51 | 1.47
GACAUG | 1.52 | 1.48 | 1.5
UCGUGG | 0.808 | 0.811 | 0.782
GUAAGU | 0.66 | 0.682 | 0.638
AUGCAG | 1.15 | 1.16 | 1.18

Sequence | RBNS R-value (protein concentration: 250 nM) | RBNS R-value (protein concentration: 500 nM) | RBNS R-value (protein concentration: 1000 nM)
UAUUCA | 0.554 | 0.565 | 0.571
AUUGAG | 1.23 | 1.24 | 1.21
GAACCU | 1.11 | 1.1 | 1.07
UUGAUG | 7.94 | 6.95 | 6.96
AGGAUG | 1.22 | 1.18 | 1.18
GAUAAU | 1.7 | 1.73 | 1.86
CAUGCU | 0.844 | 0.875 | 0.883
AUGAUG | 8.6 | 7.43 | 7.47
GAUGAG | 3.25 | 3.07 | 3.06
UCGAUA | 1.17 | 1.23 | 1.29
UUUGAU | 6.28 | 5.82 | 6.05
GCGGGC | 1.09 | 1.09 | 1.07
UUCUUU | 0.927 | 0.977 | 1
CAGUGA | 1.6 | 1.58 | 1.62
UGGCCA | 1.26 | 1.22 | 1.24
GAUAUU | 1.57 | 1.65 | 1.77
CCCUCC | 1.15 | 1.13 | 1.17
CAUUAG | 0.57 | 0.593 | 0.579
UUGUUA | 0.717 | 0.765 | 0.738
UUGAUC | 2.63 | 2.7 | 2.9
GCGACC | 1.08 | 1.08 | 1.09
CUGACA | 1.26 | 1.25 | 1.26
UAGAUC | 0.818 | 0.834 | 0.838
CGAUAC | 1.26 | 1.34 | 1.39
UCCAGG | 1 | 1 | 1

Sequence | RBNS R-value (protein concentration: 250 nM) | RBNS R-value (protein concentration: 500 nM) | RBNS R-value (protein concentration: 1000 nM)
GUGUGA | 1.5 | 1.51 | 1.48
GAUGAC | 3.66 | 3.41 | 3.46
UGCUUU | 1.1 | 1.15 | 1.18
UUGAGA | 1.31 | 1.32 | 1.31
ACUGAC | 1.18 | 1.16 | 1.18
ACUGAU | 4.56 | 4.17 | 4.36
UUGACC | 1.42 | 1.42 | 1.47
CGUGCU | 0.967 | 0.973 | 0.954
UUGAAG | 1.08 | 1.11 | 1.08
AGGCUU | 0.943 | 0.943 | 0.919
UAUUCU | 0.707 | 0.731 | 0.734
AGGAUA | 0.874 | 0.876 | 0.848
UUUGAC | 1.48 | 1.47 | 1.5
AUUGAU | 5.75 | 5.29 | 5.52
UCCAGU | 0.838 | 0.85 | 0.831
UAUGUA | 0.585 | 0.616 | 0.581
UCUGAC | 1.13 | 1.12 | 1.13
GCUGAC | 1.21 | 1.23 | 1.23
CAUGUC | 0.705 | 0.722 | 0.733
UCCCAA | 0.972 | 0.967 | 0.987
GCCCUU | 0.971 | 1.02 | 1.03
CUGAUC | 2.39 | 2.38 | 2.58
CCGCUA | 0.743 | 0.757 | 0.758
UAUGGG | 0.863 | 0.942 | 0.916
AGAUUA | 1.09 | 1.16 | 1.25

Sequence | RBNS R-value (protein concentration: 250 nM) | RBNS R-value (protein concentration: 500 nM) | RBNS R-value (protein concentration: 1000 nM)
CUAUUU | 0.653 | 0.681 | 0.664
GAGGCA | 1.07 | 1.06 | 1.04
UAGUGG | 0.775 | 0.827 | 0.76
GUUGAU | 4.02 | 3.81 | 3.96
AGUGAC | 1.01 | 1.04 | 1.02
UGAUGC | 6.04 | 5.5 | 5.71
GCUACU | 0.838 | 0.861 | 0.829
CGACAG | 1.01 | 0.998 | 0.998
AGCCUU | 0.931 | 0.961 | 0.982
CAUGAU | 5.84 | 5.36 | 5.72
CGGAUG | 1.22 | 1.18 | 1.18
UUUGAA | 1.15 | 1.15 | 1.13
CGAUUG | 2.25 | 2.18 | 2.2
CGGAGC | 1.02 | 1.01 | 1
UCUUGC | 1.12 | 1.17 | 1.18
CUGAAC | 1.05 | 1.06 | 1.05
UCGAUG | 2.22 | 2.24 | 2.37
UGCGCU | 1.27 | 1.25 | 1.26
UAUUUA | 0.42 | 0.445 | 0.418
CGUGAG | 0.911 | 0.913 | 0.868
CGAUGG | 2.05 | 1.98 | 2
GCGAUU | 2.19 | 2.21 | 2.28

— the supplement of paper PMC13392028
